VP16 counter = VP16 counterscreen qHTS for inhibitors of ROR gamma transcriptional activity; actives 3.5% (n = 310,000); AID 2546, 2010; Potency, µM (titrated, usually from 53.6 µM), inactives show top-dose activity, negative = inhibition, actives largely listed as inhibitors; Drosophila S2 Gal4-VP16 UAS-luciferase, luminescence, 20 h;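 further: Gal4-VP16 expression switched on by copper sulfate through the metallothionein promoter; potency means the concentration at half of the fitted maximal effect; nearly all actives have a fitted effect of over 50% in size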
TSHR antag = Antagonists of the Thyroid Stimulating Hormone Receptor: HTS campaign. Thyrotropin receptor (Homo sapiens), P16473. TSHR-expressing cells, TSH-stimulated cAMP HTRF, 2 h; hits give low values. activity change, negative = inhibition, % at 11.5 µM. actives 0.2% (n = 330,000). AID 504810, 2011;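 active means activity change below a set negative limit, meaning inhibition stronger than a set level, cut at about -70% in these data; inconclusive means activity change between two set negative limits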
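Freshly harvested TSHR cells receive pin-tooled compound, then EC80 TSH at 4nM final. After 2 hours at 37 deg C, antibody in lysis buffer and cAMP-d2 are added; 30 minutes at ambient temperature precede the HTRF read.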
RORgamma inh = qHTS for inhibitors of ROR gamma transcriptional activity; Nuclear receptor ROR-gamma (Mus musculus), P51450; Drosophila S2 Gal4-RORgamma UAS-luciferase reporter, 20 h; Potency, µM (top dose mostly 53.6 µM), for the others: at the highest dose activity change, negative = inhibition, most hits filed as inhibitors; actives 5.4% (n = 310,000); AID 2551, 2010; further: potency means the concentration at half of the fitted maximal effect; nearly all actives have a fitted effect of over 60% in size
Target sequence (P51450 whole entry, looked up, the tested form may be a part): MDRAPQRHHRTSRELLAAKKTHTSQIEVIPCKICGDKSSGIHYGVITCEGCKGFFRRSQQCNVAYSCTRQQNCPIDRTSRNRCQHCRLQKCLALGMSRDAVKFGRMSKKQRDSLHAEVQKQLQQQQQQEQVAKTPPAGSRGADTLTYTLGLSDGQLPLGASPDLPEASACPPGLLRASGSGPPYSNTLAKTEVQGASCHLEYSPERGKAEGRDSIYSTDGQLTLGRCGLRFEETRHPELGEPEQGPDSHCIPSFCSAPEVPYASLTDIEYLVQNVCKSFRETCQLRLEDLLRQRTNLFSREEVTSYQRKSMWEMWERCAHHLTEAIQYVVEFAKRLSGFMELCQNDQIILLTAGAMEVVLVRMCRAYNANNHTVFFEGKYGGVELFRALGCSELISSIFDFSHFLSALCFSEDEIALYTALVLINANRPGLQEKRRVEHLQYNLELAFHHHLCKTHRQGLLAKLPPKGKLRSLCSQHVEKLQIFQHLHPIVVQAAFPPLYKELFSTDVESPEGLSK
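Schneider cells (Drosophila), stable Gal4 DBD–ROR gamma + UAS-luc; 1 hr cmpd preincubation; Cu2+ induction 700 uM final; 20 hr ambient; luminescence.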
B2AR arrestin = qHTS assay of beta-arrestin-biased ligands of beta2-adrenergic receptor. Beta-2 adrenergic receptor (Homo sapiens), P07550. beta-arrestin recruitment to beta2AR, cell-based reporter. Potency, µM (series often up to 46.1 µM), without a hit: at the top dose activation, most hits filed as activators. actives 0.02% (n = 330,000). AID 492947, 2010;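 further: potency means the concentration at half of the fitted maximal effect; 0% = DMSO controls and full agonism = EC100 isoproterenol or metaproterenol; nearly all actives have a fitted effect of over 65% in size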
ELG1 DNA repair = qHTS screen for small molecules that inhibit ELG1-dependent DNA repair in human embryonic kidney (HEK293T) cells expressing luciferase-tagged ELG1 | HEK293T ELG1-luciferase reporter, luminescence, 16 h; DNA damage induced by 5-fluorouridine | Potency, µM (doses to about 46.1 µM), without a hit: at the highest dose activity change, negative = inhibition, actives largely listed as inhibitors | actives 2.3% (n = 330,000) | AID 504467, 2011; further: potency means the concentration at half of the fitted maximal effect; nearly all actives have a fitted effect of over 55% in size
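Quantitative HTS, concentration-response format. 2,000 cells/well co-treated with 5-fluorouridine and compound, 16 hr in 5% CO2 at 37 °C; ONE-Glo luminescence read after 30 min.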
ELG1 FLuc counter = qHTS screen for small molecules that inhibit ELG1-dependent DNA repair: Hit Confirmation in Cell-Based Luciferin Assay; cell-free firefly luciferase luminescence counter-screen, ViewLux; shares compounds with ELG1 DNA repair; actives 3% (n = 350); Potency, µM (highest dose often 46.1 µM), without a hit: at the highest dose activity change, negative = inhibition, hits mostly inhibitors; further: potency means the concentration at half of the fitted maximal effect
ELG1 Luc conf = HTS assay for small molecules that inhibit ELG1-dependent DNA repair in human embryonic kidney (HEK293T) cells expressing luciferase-tagged ELG1: Hit Confirmation | shares compounds with ELG1 DNA repair | HEK293T ELG1-luciferase levels, luminescence; cells co-treated with 5-fluorouridine | Potency, µM (titrated, usually from 46.1 µM), without a hit: top-dose activity change, negative = inhibition, hits mostly inhibitors | actives 68% (n = 670) | AID 624248, 2012; further: potency means the concentration at half of the fitted maximal effect; nearly all actives have a fitted effect of over 55% in size
ELG1-Luc MMS = confirmation of human ELG1 repair inhibitors, MMS stimulated | shares compounds with ELG1 DNA repair | HEK293T luciferase-tagged ELG1 level, MMS stimulated | actives 53% (n = 670) | Potency, µM (doses to about 46.1 µM), without a hit: top-dose activity change, negative = inhibition, actives largely listed as inhibitors; further: potency means the concentration at half of the fitted maximal effect; nearly all actives have a fitted effect of over 60% in size
ELG1 5-FU = qHTS screen for small molecules that inhibit ELG1-dependent DNA repair: Hit Confirmation with 5FU Viability. AID 624250, 2012. Potency, µM (titrated, usually from 46.1 µM), inactives show at the top dose activity change, negative = viability loss, usual class: cytotoxic. shares compounds with ELG1 DNA repair. cell viability with 5-FU, ELG1-dependent repair. 670 tested, under 10 active;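 further: ELG1-luc HEK293T cells cotreated with 5-fluorouridine at 10 µM final; potency means the concentration at half of the fitted maximal effect; viability measured 16 h after compound addition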
ELG1 MMS viab = qHTS screen for small molecules that inhibit ELG1-dependent DNA repair: Hit Confirmation with MMS Viability. shares compounds with ELG1 DNA repair. Cell viability with MMS, ELG1-dependent DNA repair. Potency, µM (top dose mostly 46.1 µM), for inactives: at the top dose activity change, negative = viability loss, hits mostly cytotoxic. actives 33% (n = 670). AID 624251, 2012;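 further: ELG1-luc HEK293T cells co-treated with 10 µM MMS; potency means the concentration at half of the fitted maximal effect; viability read 16 h after compound addition; nearly all actives have a fitted effect of over 60% in size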
Cell viab unstim = qHTS screen for small molecules that inhibit ELG1-dependent DNA repair: Hit Confirmation with Unstimulated Viability Assay | shares compounds with ELG1 DNA repair | cell viability counter-screen, unstimulated, luminescence | Potency, µM (series often up to 45.9 µM), for inactives: at the highest dose activity change, negative = loss of viability, usual class: cytotoxic | actives 8% (n = 900);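 further: potency means the concentration at half of the fitted maximal effect; compound exposure lasted 16 hours before reading; nearly all actives have a fitted effect of over 55% in size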
FLuc enzyme = qHTS screen for small molecules that inhibit ELG1-dependent DNA repair: Hit Confirmation in Biochemical Luciferin Assay | purified firefly luciferase, luminescence counter-screen | shares compounds with ELG1 DNA repair | AID 624253, 2012 | actives 10% (n = 350) | Potency, µM (highest dose often 57.5 µM), for inactives: top-dose activity, negative = inhibition, hits mostly inhibitors; further: potency means the concentration at half of the fitted maximal effect
Active calls of the source: *; ? = inconclusive; · = no result shown. A selection: hits, their analogues and other compounds. The true share with any hit is near 7.5%. Unless noted, the call rests on the fitted dose curve; in most records, active means well fitted curve in the direction sought with a large enough effect; inconclusive means small, poorly fitted or top-dose-only effect, or another doubt; inactive means no such curve, though single readings can be large; an effect the other way counts as inactive or inconclusive. Unless noted, on the % scale 0 is the no-effect control and ±100 the full control effect.

SMILES	VP16 counter	TSHR antag	RORgamma inh	B2AR arrestin	ELG1 DNA repair	ELG1 Luc conf	ELG1-Luc MMS	ELG1 5-FU	ELG1 MMS viab	Cell viab unstim	others
CCC(C)NC(=O)c1oc2ccc(S(=O)(=O)N3CCC4(CC3)OCCO4)cc2c1C (stereo not given)	-21%	-5	36%	0%	-25%	16µM*	?	4%	-4%	-20%	ELG1 FLuc counter=-9%;FLuc enzyme=-2%
CC(=O)c1cccc(NC(=O)COc2cc3oc(=O)c(CC(C)O)c(C)c3cc2Cl)c1 (stereo not given)	-10%	-1	-25%	0%	4.1µM*	6.3µM*	22µM*	?	0%	?
COc1ccc(C(=O)Nc2cnn(Cc3c(F)cccc3Cl)c2)cc1OC	-9%	-1	0%	0%	?	1%	34%	?	10%	5%
Cc1ccc(S(=O)(=O)Nc2cccnc2)cc1	-2%	-1	17%	?	?	·	·	·	·	·
COc1cc(C2Nc3ccc4ncccc4c3C3=C2C(=O)CC(C)(C)C3)cc(OC)c1O (stereo not given)	-9%	-13	-23%	-1%	?	·	·	·	·	·
COc1ccc(S(=O)(=O)N2CCCCC2)cc1NC(=O)c1[nH]c(C)c(C(C)=O)c1C	·	-5	·	0%	?	·	·	·	·	-19%
CC1=CC(=O)NS(=O)(=O)O1	-11%	·	17%	·	·	·	·	·	·	·
Cc1ccc(S(=O)(=O)NCc2ccncc2)c(C)c1C	0%	-2	?	0%	0%	10%	1µM*	-10%	1.1µM*	?	ELG1 FLuc counter=-8%;FLuc enzyme=-4%
COc1ccccc1NC(=O)C(C)OC(=O)CCNS(=O)(=O)c1ccc(C)c(C)c1 (stereo not given)	·	17	·	0%	-3%	·	·	·	·	·
NC(=O)C1CCN(C(=O)COc2ccc(S(=O)(=O)NC3CCCC3)cc2)CC1	8%	3	-4%	0%	2%	·	·	·	·	·
Cc1ccccc1-n1c(SCC(=O)c2c(N)n(C)c(=O)n(C)c2=O)nc2sc3c(c2c1=O)CCCC3	-14%	8	-7%	0%	1.6µM*	2.5µM*	-17%	?	-1%	-16%	ELG1 FLuc counter=-7%;FLuc enzyme=-2%
CC(=O)c1ccc(NC(=S)N2CCC(Cc3ccccc3)CC2)cc1	-4%	0	20%	0%	0%	·	·	·	·	·
N#C/C(=C(/O)c1ccc([N+](=O)[O-])s1)c1nc2ccccc2[nH]1	-25%	-26	-40%	0%	2.1µM*	?	0.79µM*	-10%	0.89µM*	?
O=C(NC(=S)NCc1cccnc1)c1ccccc1	9%	-7	-33%	0%	5%	·	·	·	·	·
Cn1cccc1/C=N\NC(=O)Cc1ccc(Br)c2ccccc12	11µM*	-36	?	-2%	3.7µM*	?	7.9µM*	-13%	7.9µM*	?
COc1cc(C)c(Br)cc1S(=O)(=O)NCc1ccncc1	-20%	-13	?	0%	1.6µM*	-7%	3.2µM*	-7%	3.2µM*	?	ELG1 FLuc counter=-6%;FLuc enzyme=-1%
COc1ccc(-n2c(C)c(C(C)=O)c3cc(OC(C)=O)ccc32)cc1	-12%	-1	-25%	0%	0.82µM*	0.63µM*	?	15%	9%	-8%	ELG1 FLuc counter=-18%;FLuc enzyme=-2%
CC(C)Nc1ncnc2ccc(Br)cc12	?	7	-13%	-2%	2.3µM*	3.5µM*	7.9µM*	-5%	10µM*	?
Cc1nn(-c2ccccc2)c(N2CCCC2)c1/C=N/NC(=O)c1cc(-c2cccnc2)nc2ccccc12	?	-8	4%	0%	4.6µM*	8.9µM*	28µM*	6%	-11%	?
CCOC(=O)c1c(C)[nH]c(C(=O)N2CCc3cc(OC)c(OC)cc3C2)c1C	·	7	·	3%	1.5µM*	3.5µM*	?	?	-16%	-18%
CNc1ccc(/C=C2\C=Cc3ccccc32)cc1	·	·	·	·	·	·	·	·	·	-5%	ELG1 FLuc counter=58%;FLuc enzyme=0.73µM*
O=C(CCN1C(=O)/C(=C/c2ccccc2)SC1=S)NNC(=O)c1ccncc1	-8%	8	-6%	0%	8%	·	·	·	·	·

Screening results deposited in PubChem BioAssay by National Center for Advancing Translational Sciences (NCATS).
